# According to PubChem BioAssay (EPA / NIEHS):
# Results filed as inconclusive are left out. Calls of active or inactive are those of the source. Rule for the calls, unless noted: active = hit-call score of the fitted dose curve at least 0.9, where 1 is the maximum; inactive = score below 0.9.
# Tests used:
# [1] = ACEA_ER_80hr: ACEA Biosciences xCELLigence Real-Time Cell Analysis on Estrogen Receptor Agonism for Proliferation (AID 2282667; active = hit-call score of the fitted dose curve at least 0.9, where 1 is the maximum); conditions: T47D proliferation, impedance (xCELLigence), 80 h
# Summary of the method: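 T-47D cells monitored by electrical impedance (xCELLigence) with compound present throughout; 80 h timepoint, positive-direction fitting versus DMSO. Eight-point 1:4 dilutions from 100 uM final, duplicate plates.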
# [2] = APR_HepG2_CellCycleArrest_24hr: Apredica 24-hour HepG2 Assay for Cell Cycle Arrest (AID 2282905); conditions: imaging, actives raise or lower the signal;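 note: cell cycle arrest scored as ratio of 2N to 4N nuclear DNA content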
# Summary of the method: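 Compounds at 0.39–200 uM (0.5% DMSO) for 24 h, then fixed and Hoechst 33342 stained. Cell-cycle analysis of nuclear DNA content by high-content imaging, fitted bidirectionally versus DMSO.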
# [3] = APR_HepG2_NuclearSize_24hr: Apredica 24-hour HepG2 Assay for Nuclear Size (AID 2282907); conditions: high-content imaging, actives raise or lower the signal
# Summary of the method: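 HepG2 cells exposed 24 h to compounds at 0.39–200 uM (0.5% DMSO), fixed, Hoechst 33342 stained and imaged at 20x; nuclear diameter measured by automated image analysis, fitted bidirectionally against DMSO controls.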
# [4] = APR_HepG2_CellLoss_24hr: Apredica 24-hour HepG2 Assay for Cell Loss (AID 2282908); conditions: high-content imaging;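 for AC50: fit in both directions so a hit may be cell loss or gain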
# Summary of the method: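 HepG2 cells exposed 24 hr to 0.39–200 uM compound in duplicate at 0.5% v/v final DMSO. Cells fixed in 3.7% formaldehyde and Hoechst 33342-stained. Cell number came from nuclear imaging at 20x. Bidirectional fit versus DMSO.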
# [5] = APR_HepG2_MitoticArrest_24hr: Apredica 24-hour HepG2 Assay for Mitotic Arrest (AID 2282910); conditions: high-content imaging, actives raise or lower the signal
# Summary of the method: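 Compounds are dosed onto HepG2 cells across ten concentrations up to 200 uM for 24 hr. Cells are then fixed in 3.7% formaldehyde, permeabilised, and labelled for phospho-histone H3 and nuclei; images are scored by cell cycle analysis and fitted bidirectionally relative to DMSO.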
# [6] = APR_HepG2_MitoMembPot_24hr: Apredica 24-hour HepG2 Assay for Mitochondrial Membrane Potential (AID 2282911); conditions: imaging, actives raise or lower the signal
# Summary of the method: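 HepG2 cells exposed 24 h to 0.39–200 uM compounds in duplicate, 0.5% v/v DMSO final. MitoTracker Red CMXRos 250 nM loaded 30 min before formaldehyde fixation; high-content imaging at 20x, bidirectional fit versus DMSO.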
# [7] = APR_HepG2_MitoMass_24hr: Apredica 24-hour HepG2 Assay for Mitochondrial Mass (AID 2282912); conditions: high-content imaging, actives raise or lower the signal
# Summary of the method: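 HepG2 cells exposed 24 hr to 0.39–200 uM compound, 0.5% v/v DMSO, in duplicate. Stained before fixation with 250 nM MitoTracker Red CMXRos for 30 min, then imaged at 20x with Hoechst nuclei. Fitted in both directions against DMSO.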
# [8] = APR_HepG2_p53Act_24hr: Apredica 24-hour HepG2 Assay for p53 Activation (AID 2282913); conditions: high-content imaging, actives raise or lower the signal;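 note: p53 protein immunofluorescence averaged per cell in HepG2 with Hoechst nuclei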
# Summary of the method: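 HepG2 cells exposed 24 h to compounds at 0.39–200 uM in duplicate, 0.5% v/v DMSO final; fixed, permeabilized, stained with anti-p53 antibody and Hoechst 33342; fluorescence imaging; bidirectional curve fit versus DMSO.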
# [9] = APR_HepG2_CellCycleArrest_72hr: Apredica 72-hour HepG2 Assay for Cell Cycle Arrest (AID 2282914); conditions: high-content imaging, actives raise or lower the signal
# Summary of the method: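 HepG2 cells exposed 72 h in duplicate to 0.39–200 uM compound, 0.5% DMSO final. Formaldehyde-fixed, Hoechst 33342-stained nuclei imaged at 20x, six fields per well; DNA content per valid cell quantified by cell-cycle image analysis, bidirectional fit versus DMSO.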
# [10] = APR_HepG2_MicrotubuleCSK_24hr: Apredica 24-hour HepG2 Assay for Microtubule CSK Stabilty (AID 2282909); conditions: HepG2 microtubule cytoskeleton imaging, actives raise or lower the signal
# Summary of the method: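 HepG2 cells were treated 24 hr with compound at 0.39–200 uM in duplicate (0.5% DMSO final), then fixed and permeabilized. Alpha-tubulin immunofluorescence was imaged by high-content microscopy, with bidirectional fitting against DMSO and taxol as positive control.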
smiles,measurement,setting,value
CCCN(CCC)c1c([N+](=O)[O-])cc(C(C)C)cc1[N+](=O)[O-],outcome,[1],inactive
same,AC50,[2],49 µM (active)
same,outcome,[3],inactive
same,AC50,[4],32.6 µM (active)
same,outcome,[5],inactive
same,AC50,[6],55.2 µM (active)
same,AC50,[7],42.9 µM (active)
same,AC50,[8],52.9 µM (active)
same,AC50,[9],35.4 µM (active)
CCOP(=S)(OCC)SCSCC,AC50,[1],19.7 µM (active)
same,AC50,[2],114 µM (active)
same,outcome,[3],inactive
same,outcome,[4],inactive
same,outcome,[10],inactive
same,outcome,[5],inactive
same,outcome,[6],inactive
same,outcome,[7],inactive
same,AC50,[9],111 µM (active)
CC(O)C#N (configuration not stated),outcome,[1],inactive
CCOC(=O)c1ccccc1N,outcome,[1],inactive
CCC(C)(C)c1ccc(O)cc1,AC50,[1],2.14 µM (active)
same,outcome,[2],inactive
same,outcome,[3],inactive
same,AC50,[4],109 µM (active)
same,AC50,[5],107 µM (active)
same,AC50,[6],100 µM (active)
same,outcome,[7],inactive
same,AC50,[8],109 µM (active)
same,AC50,[9],108 µM (active)
c1nc[nH]n1,outcome,[1],inactive
same,outcome,[2],inactive
same,outcome,[3],inactive
same,outcome,[4],inactive
same,outcome,[5],inactive
same,outcome,[6],inactive
same,outcome,[7],inactive
same,outcome,[8],inactive
same,outcome,[9],inactive
O=C(O)C(F)(F)OC(F)(F)C(F)(F)OC(F)(F)F,outcome,[1],inactive
COP(N)(=S)OC,outcome,[1],inactive
Nc1ccc(Cl)cc1,outcome,[1],inactive
same,outcome,[2],inactive
same,outcome,[3],inactive
same,outcome,[4],inactive
same,outcome,[5],inactive
same,outcome,[6],inactive
same,outcome,[7],inactive
same,outcome,[8],inactive
same,outcome,[9],inactive
CCC1(c2ccccc2)C(=O)N=C(O)NC1=O (configuration not stated),outcome,[1],inactive
same,outcome,[2],inactive
same,outcome,[3],inactive
same,outcome,[4],inactive
same,outcome,[5],inactive
same,outcome,[6],inactive
same,outcome,[7],inactive
same,outcome,[8],inactive
same,outcome,[9],inactive
CCOP(=S)(OCC)SCS(=O)(=O)CC,outcome,[1],inactive
CC(C)(C)N(NC(=O)c1ccc(Cl)cc1)C(=O)c1ccccc1,outcome,[1],inactive
ClC(Cl)(Cl)c1ccccc1,outcome,[1],inactive
same,outcome,[2],inactive
same,outcome,[3],inactive
same,outcome,[4],inactive
same,outcome,[5],inactive
same,outcome,[6],inactive
same,outcome,[7],inactive
same,outcome,[8],inactive
same,outcome,[9],inactive
Cc1cccc(N)c1,outcome,[2],inactive
same,outcome,[3],inactive
same,outcome,[4],inactive
same,outcome,[5],inactive
same,outcome,[6],inactive
same,outcome,[7],inactive
same,outcome,[8],inactive
same,outcome,[9],inactive
Nc1cc2c3c(c1)C(c1ccccc1)=N[C@@H](NC(=O)c1cccnc1)C(=O)N3CC2,outcome,[1],inactive
same,outcome,[2],inactive
same,outcome,[3],inactive
same,outcome,[4],inactive
same,outcome,[5],inactive
same,outcome,[6],inactive
same,outcome,[7],inactive
same,outcome,[9],inactive
O=[N+]([O-])c1ccccc1,outcome,[1],inactive
same,outcome,[2],inactive
same,outcome,[3],inactive
same,outcome,[4],inactive
same,outcome,[5],inactive
same,outcome,[6],inactive
same,outcome,[7],inactive
same,outcome,[8],inactive
same,outcome,[9],inactive
Cc1ccc(O)cc1C,outcome,[1],inactive
same,outcome,[4],inactive
same,outcome,[5],inactive
same,outcome,[6],inactive
same,outcome,[7],inactive
same,outcome,[8],inactive
CSC(C)(C)C=NO,outcome,[1],inactive
same,outcome,[2],inactive
same,outcome,[3],inactive
same,outcome,[4],inactive
same,outcome,[5],inactive
same,outcome,[6],inactive
same,outcome,[7],inactive
same,outcome,[9],inactive
c1cc2c3c(cccc3c1)CC2,outcome,[2],inactive
same,outcome,[3],inactive
same,outcome,[4],inactive
same,outcome,[5],inactive
same,outcome,[6],inactive
same,outcome,[7],inactive
same,outcome,[8],inactive
same,outcome,[9],inactive
CCCCN(CCCC)SN(C)C(=O)Oc1cccc2c1OC(C)(C)C2,outcome,[1],inactive
same,AC50,[2],48.4 µM (active)
same,outcome,[3],inactive
same,AC50,[4],98 µM (active)
same,AC50,[5],79.2 µM (active)
same,outcome,[6],inactive
same,AC50,[7],92.7 µM (active)
same,AC50,[9],23.3 µM (active)
O=C(O)C(Cl)Cl,outcome,[2],inactive
same,outcome,[3],inactive
same,outcome,[4],inactive
same,outcome,[5],inactive
same,outcome,[6],inactive
same,outcome,[7],inactive
same,outcome,[9],inactive
c1ccc(OP(Oc2ccccc2)Oc2ccccc2)cc1,outcome,[2],inactive
same,outcome,[3],inactive
same,outcome,[4],inactive
same,outcome,[5],inactive
same,outcome,[6],inactive
same,outcome,[7],inactive
same,outcome,[8],inactive
same,outcome,[9],inactive
CC(C)(C)c1ccc(O)cc1,outcome,[4],inactive
same,outcome,[5],inactive
same,outcome,[6],inactive
same,outcome,[7],inactive
same,outcome,[8],inactive
CCOS(=O)(=O)OCC,outcome,[2],inactive
same,outcome,[3],inactive
same,outcome,[4],inactive
same,outcome,[5],inactive
same,outcome,[6],inactive
same,outcome,[7],inactive
same,outcome,[8],inactive
same,outcome,[9],inactive
